Reference: PubChem BioAssay (NCATS)
Results filed as inconclusive are left out. Where a call stands in place of a potency, no number is given. Activity calls are given as the source filed them. Calls follow the shape of the dose curve; as a rule, active = well fitted curve in the direction sought with a large enough effect; inconclusive = small, poorly fitted or top-dose-only effect, or another doubt; inactive = no such curve, though single readings can be large; an effect the other way counts as inactive or inconclusive.

Molecular target: Pyruvate kinase (Leishmania mexicana) (UniProt Q27686)
Experiment: qHTS Validation Assay for Inhibitors of Leishmania Mexicana Pyruvate Kinase (AID 945)
Details: purified L. mexicana pyruvate kinase, enzyme activity, E451W mutant enzyme; series mostly up to 57.5 µM
Outline: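 Eight-point qHTS titrations; enzyme 0.2 nM LmPYK (E451W mutant); substrates 0.5 mM PEP, 0.1 mM ADP; 7 mM MgCl2; 1 h room temperature; PKLight luminescence normalized to neutral control.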
Potency is read from the fitted curve at half-maximal effect.

Sequence of Pyruvate kinase (Leishmania mexicana) (Q27686 2-499 E452W): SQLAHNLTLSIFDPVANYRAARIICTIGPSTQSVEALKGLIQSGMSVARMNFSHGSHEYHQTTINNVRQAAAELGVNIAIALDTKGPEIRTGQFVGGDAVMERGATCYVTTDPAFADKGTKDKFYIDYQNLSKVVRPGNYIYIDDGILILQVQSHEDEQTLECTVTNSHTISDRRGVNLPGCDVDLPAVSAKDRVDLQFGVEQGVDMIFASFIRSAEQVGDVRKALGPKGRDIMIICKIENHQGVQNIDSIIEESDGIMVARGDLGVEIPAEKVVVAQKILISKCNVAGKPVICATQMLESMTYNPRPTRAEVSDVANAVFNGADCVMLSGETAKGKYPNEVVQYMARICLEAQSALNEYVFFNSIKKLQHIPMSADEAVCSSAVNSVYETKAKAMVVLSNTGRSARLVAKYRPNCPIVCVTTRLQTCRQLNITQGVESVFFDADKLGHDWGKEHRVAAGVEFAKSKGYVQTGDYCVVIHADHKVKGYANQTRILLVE

| SMILES | Potency |
| --- | --- |
| CN=c1nc(-c2ccccc2)n(-c2ccccc2)s1 | 5.01 µM (active) |
| COc1ccc(/C=C/C(=O)Nc2ccccc2C(=O)O)cc1OC | 12.6 µM (active) |
| Cc1ccc(O)c(N=Nc2ccccc2)n1 | 6.31 µM (active) |
| CN1CCc2cc(NC(=O)Nc3cccnc3)ccc21 | 20 µM (active) |
| O=C(Nc1cccc(C(=O)Nc2ccc(S(=O)(=O)O)c3cc(S(=O)(=O)O)cc(S(=O)(=O)O)c23)c1)Nc1cccc(C(=O)Nc2ccc(S(=O)(=O)O)c3cc(S(=O)(=O)O)cc(S(=O)(=O)O)c23)c1 | inactive |
| Oc1cc2c(cc1O)CN(C(=S)NCCc1ccc(Cl)cc1)CCC2 | inactive |

Test system: not listed separately
Experiment: MultiTox-Fluor Cytotoxicity Assay - LYMP1-001 - Dead Cells (AID 946);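 also: cells exposed to compound for 16 h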
Details: LYMP1-001 lymphoblastoid cells, dead-cell protease fluorescence; series mostly up to 92.2 µM
Outline: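 Seed 2500 LYMP1-001 cells/well, incubate 5 hr at 37 C; add compound, 16 hr at 37 C; add MultiTox-Fluor reagent, 60 min RT; read dead-cell fluorescence Ex/Em=485/520. Normalize to DMSO and 15 uM tetraoctylammonium bromide.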

| SMILES | Potency |
| --- | --- |
| Nc1ccc([N+](=O)[O-])cc1O | inactive |
| O=C(O)c1cc(O)c(O)c(O)c1 | inactive |
| O=C1CN(/N=C/c2ccc([N+](=O)[O-])o2)C(=O)N1 | inactive |
| Nc1nc2ccc([N+](=O)[O-])cc2s1 | inactive |
| Nc1ccc(O)c([N+](=O)[O-])c1 | inactive |
| CN(C)CCC(c1ccc(Cl)cc1)c1ccccn1 (configuration not stated) | inactive |
| CCCCCCCCCCCCCCCCCC(=O)O | inactive |
| Nc1ccc(O)c(C(=O)O)c1 | inactive |
| c1ccc2sc(SSc3nc4ccccc4s3)nc2c1 | inactive |
| O=c1cc(-c2ccccc2)oc2ccccc12 | inactive |
| CN(C)c1ccc(C(=C2C=CC(=[N+](C)C)C=C2)c2ccccc2)cc1 | 0.501 µM (active) |
| CCCOC(=O)c1ccc(O)cc1 | inactive |
| CC1(C)S[C@@H]2[C@H](NC(=O)[C@H](N)c3ccccc3)C(=O)N2[C@H]1C(=O)O | inactive |
| O=C(O)/C=C\C(=O)O | inactive |
| N=C1N=C(N)c2cc3ccccc3cc21 | 39.8 µM (active) |
| CC(C)NCC(O)COc1cccc2ccccc12 (configuration not stated) | inactive |
| CN1CCC[C@H]1c1cccnc1 | inactive |
| COc1cc(CNC(=O)CCCC/C=C/C(C)C)ccc1O | inactive |
| CN(C)c1ccc(N=NS(=O)(=O)O)cc1 | inactive |
| COc1cc(/C=C/C(=O)CC(=O)/C=C/c2ccc(O)c(OC)c2)ccc1O | 50.1 µM (active) |
| NCCO | inactive |
| S=c1[nH]c2ccccc2s1 | inactive |

Test system: not listed separately
Experiment: MultiTox-Fluor Cytotoxicity Assay - LYMP1-001 - Live Cells (AID 947)
Details: LYMP1-001 lymphoblastoid cells, live-cell protease fluorescence viability; series mostly up to 92.2 µM

| SMILES | Potency |
| --- | --- |
| Nc1ccc([N+](=O)[O-])cc1O | inactive |
| Nc1nc2ccc([N+](=O)[O-])cc2s1 | inactive |
| Nc1ccc(O)c([N+](=O)[O-])c1 | inactive |
| C#C[C@]1(O)CC[C@H]2[C@@H]3CCc4cc(O)ccc4[C@H]3CC[C@@]21C | inactive |
| CCCCCCCCCCCCCCCCCC(=O)O | inactive |
| Nc1ccc(O)c(C(=O)O)c1 | inactive |
| c1ccc2sc(SSc3nc4ccccc4s3)nc2c1 | inactive |
| O=c1cc(-c2ccccc2)oc2ccccc12 | inactive |
| CN(C)c1ccc(C(=C2C=CC(=[N+](C)C)C=C2)c2ccccc2)cc1 | 1 µM (active) |
| CCCOC(=O)c1ccc(O)cc1 | inactive |
| CC1(C)S[C@@H]2[C@H](NC(=O)[C@H](N)c3ccccc3)C(=O)N2[C@H]1C(=O)O | inactive |
| O=C(O)/C=C\C(=O)O | inactive |
| CC(C)NCC(O)COc1cccc2ccccc12 (configuration not stated) | inactive |
| CN1CCC[C@H]1c1cccnc1 | inactive |
| COc1cc(CNC(=O)CCCC/C=C/C(C)C)ccc1O | inactive |
| CN(C)c1ccc(N=NS(=O)(=O)O)cc1 | inactive |
| COc1cc(/C=C/C(=O)CC(=O)/C=C/c2ccc(O)c(OC)c2)ccc1O | inactive |
| NCCO | inactive |
| S=c1[nH]c2ccccc2s1 | inactive |
